# Laboratory results taken from the supplement of paper PMC10105736.
# A number with no mark means an inactive call.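 The calls were made as follows: active = MAPPIT score above the 99th percentile of random reference set scores in the same batch; inactive = at or below it.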
# B1: CG42540 (protein)
# chain: MPDSMMDMEHRDHQLHRQQQQSHHHQPPRLTASTSTFAPPAPAGSQSEERDRDRDRERDHHLHHHQSNNVASSPLPVTASIQLHQQQPQQQQQQQPLTQLQQPQLREREHHQQQQQQQQQMMQQPQQQQQMQQPQQQLPHSHHALMQQSQQQQAIHRAEARRADEEISDKASTCGKLLIFLSVALVIMTLPFSLFVCFKVVQEYERAVIFRLGRLMQGGAKGPGIFFILPCIDSYARVDLRTRTYDVPPQEVLTKDSVTVSVDAVVYYRVSNATVSIANVENAHHSTRLLAQTTLRNTMGTRHLHEILSERMTISGTMQVQLDEATDAWGIKVERVEIKDVRLPVQLQRAMAAEAEAAREARAKVIAAEGEQKASRALREASEVIGDSPAALQLRYLQTLNTISAEKNSTIVFPLPIDLITYFLKTNEATTQQNARAAAAAIGNTPPPLQLAPQQQMGQQQQPQYQQPQQQQQQYQPQQQQQQQQQQPQQQDQLYQQGQQISSAM
# B2: Cyp12e1 (protein)
# chain: MLSTQWNANKQISRQIYQLCRGLAQKATAVNLEEAKPYADIPGPSKLQLIRAFLPGGLYKNLPVHEMFLDMNRQYGSIFRMPSVAGTDLVLTMNPQDYEVIFRNEGQYPYRRSFEVMDYFKRVHRREVFDGYDGLTSGNGPAWGKMRTAVNPILLQPRNAKLYMTNLVQVSDEFLERIRIIRDPVTQEMPDDFAVDIRHLVIESICSVALNTHLGLLGEQRNNKDIQKLVLALQDVVELGFQLDIMPAFWKYLPMPNFKKLMRSLDTITDFCYFHIGNALKRIEEDAKAGTLNEIGLETSLLEKLARFDRQTAVIIAMDLLFAGADPTLVTLGGILFSLSKSPDKQARLLEEIRGILPNKDSSLTIENMRNLPYLRACIKEGIRMYPIGPGTLRRMPHDVVLSGYRVVAGTDVGIAANYQMANMEQFVPKVREFIPERWLRDESNSHLVGETATPFMYLPFGFGPRSCAGKRIVDMMLEIAISRLVRNFKIGFDYPIENAFKAQFFVQPNIPFKFKFIERNE
# B3: Vha16-1 (protein)
# chain: MSSEVSSDNPIYGPFFGVMGAASAIIFSALGAAYGTAKSGTGIAAMSVMRPELIMKSIIPVVMAGIIAIYGLVVAVLIAGALEEPSKYSLYRGFIHLGAGLAVGFSGLAAGFAIGIVGDAGVRGTAQQPRLFVGMILILIFAEVLGLYGLIVAIYLYTK
# B4: hig (protein)
# chain: MWSRQRMRHKPLWALISLTVLLLVLDKSNANTEPVETSTTSEPDASPGCRAPDVRFTIVKPEATTEQPLAKFETTQIYLPEDFTTADVEFVDSVPRHPNENHAAVINPYSLDLGDDHLHVGDAAASLVGDDDLGDEDEDHHGDPEDKRLNANRKQGKRRRAGSGRRRRIENENGQTGRGRGSRYKRHAILHDTEASPETDRWAGSKLAAEGDVYYVHIADILKSREPNRELKSKLHKLKMKARLNKCLAEGGKEKCTRLLKKKPKKKVVEKEQTLKKEKKFPKEEQSKEKVPENGQTPKEDELELDHPETAAAHHRRRGDSHAAELDQRDRSPRWRRRRSTEFKGDLGQLPPESGIGPEPEPLADQDLKDLQQYGNQSSSARVALLWQRVKRKSGKTTGALSRPKGGGDSSSKTTSRKDKGIYDEEAGYTPIHPDDPEFDEEEEEDEEVDILQQFTEVSEIRFPGEIGPMGDRRLCKIRCVKGKWVGPLCATNEEDDNGNVKFQPLYKSCHVNRIPSHLLLSYRNISVTPIPPNRGWRKTRLSKSTLLSNTEINVGWDLPHGHSLQARCQELGIYKLLGESRVLCSNGLWAPRMPSCVPTTVLTNYSEDSAPSIRIKIFNGSHSFEPSGVMAVPPHSTVLMDCMYPRVRGTPEWSWTSWYMQYSTGWSPAQEEKAVRYRLSIKNIENNDSGTFTCTSPRGLTNSIAVVVATSTCPQLTEPLAPLKLRLEGNKLGQRAHYECPEGFRLDGAWNATCLASGNWSSPTPTCHAIQCPRLELDDPHLSLIELNTSAWGRAVFKCQWGFKLTGPAQLDCEPSGVWSGPVPRCKVIQCVMPVAPLNGRIGGTSLSQRRLTVGALVTFSCNDGHSLVGESSIICTENGQWSHSPPFCKSQCPYPGDPPNGLIAPLKFNYDAGDYLSVQCRPGFVQSYEGPPERPKCQPDGRWSGPMPKCKSYEEV
# B5: Psc (protein)
# chain: MMTPESKAIQPAAATTKQTAEATATTTMAHTQQKSQLSTLAKTTTTTATNKAAKSVVSNANSSGNNSSKKLALSQSQKTTTTTTPPTTTTTTTAAAAAEATTNADKMQKQQQLKQQLFAACSIKVKSENTLATTANAALAAATTTTTTATPALATGKAAKTILENGIKKESTPPAVESVEASSSSSSSSSSSSSSSSSWPTTRRATSEDASSNGGASADEEKSEEDPTAAVAASSTATTTSDLATTSRPRPVLLTAVNPHIICHLCQGYLINATTIVECLHSFCHSCLINHLRKERFCPRCEMVINNAKPNIKSDTTLQAIVYKLVPGLYERELMRKRAFYKDRPEEAALATPEQRGDDTEHLIFSPSDDMSLSLEYAELGELKTDSEPELVDTLRPRYLQCPAMCRVSHLKKFVYDKFEIDAQRFSIDIMYKVKTIVLLDYYTLMDIAYIYTWKRDAPMRFYYRVYESPQPLVKPAPRRVLPLKLEKQERENQEQQLAVEVASSKVEPVSLPEDQKAEASIKVEEQESTREIVKEVIKDVAATPPTETLKLVINRNMLDKREKSHSPQMSSKSSSKSSPCTPVSSPSEPNIKLKIDLSKQNSVTIIDMSDPERREIVKPLKPEKESRSKKKDKDGSPKSSSSSSSSSSGERKRKSPSPLTVPPLTIRTERIMSPSGVSTLSPRVTSGAFSEDPKSEFLKSFALKPIKVKVESPERTLNNRAITPPSPSVQQSASPKSKGNNLDDSILMKPPSCMPPKSIASSKRKSKEPVKAVSKKQKLSPPLPTVDFKIRLPVTNGNSSGTASPKIEKPLMPPPAKPPMLAPRKLQPSAQFAPPPSPIHHHAGVQMSAPGNRTPIAKRYQPILPKASRPNPFANIPNDVNRLLKDAGTEIKSIGGGSVENNSNAAQKPHLYGPKGESKMGPPALPATTPSQGNKNVGKQAGNLPMSAPPNKGNSSNNYLNLALFNSSKCKGKEAPPGCRTPMYTPNSPIYSPSSPQYVPSYNIPTMPTYKYTPKPTPNSGSGNGGSGSYLQNMLGGGNGGSLGGLFPSPPTKSDQNTNPAQGGGGSSSATQSGGNNGIVNNNIYMPNEDAPEKQQVKVKSLLNSCNINIPSSLSITISRDNGDSSSPNNGQHPKHKSPVNNYIEIVKLPDQPQDQVQAAKEAQKRQSPPAAVPGHLAAKLPPPPPSKAIPSPQHLVSRMTPPQLPKVATPPPPSSPRVITPPKTSPPANAAKVTPLKPVLTPTQVDKKTPSPEKRTAAQMGSHSPTASENKSPKGGPAGVANSTGGAQNGDPAAKKFRPILPRQNGMPELAPKLPTLAPFVGFNPLQNPAAGKKVPPSKKSPNAGAAAHQSGQQKLVNGGQSQPAQQKTSPPAQKNQQQVKKVSKNPTPPPPSLPAVGKMMPHPVMHSQNAPLSIASSASAAAVASGQLDLSNFLKENLRRVHAAQAAQAAQVAAAANQSNMMYNLAQMGHMTPAMYNYQQAYFREQLSRMQRVGNEVFNDYLQKLKTAAATGGGGPVEGELKPMLPTVTLPSPGATPPAASPKTSPLPAGKLTAAATAPQTKGNSSSGAANARQQTAATGNNGATVPAASLPPATKSK
# B6: ref(2)P (protein)
# chain: MPEKLLKITYQGAGPQKKINAYLRMPSQNYTILRREIELYLFQERQLPKCDVRTFWIDADKDEIEIVNQNDYEIFLAKCESNMHVQVAPLAPVEEPKATKQEGSSANAEAPSVDDPSNFTIHDAVECDGCGLAPLIGFRYKCVQCSNYDLCQKCELAHKHPEHLMLRMPTNNGPGMVDAWFTGPGLGRRSGRRSRGHCPFQETNQADPAGEPARDSRRERRQARRHAGVLTQFVEMMTNLPLNTTTATAPAEPQKPKAAEQTESPPQAEPTVTAEKAAESEAKPTEPKKVNTDQSVPRTEDPVTTPRSTQPTTPVINLDNISQIVPPEYMSAGIEILNNFSEMFSKIIDTTEGGDSGIFAPSTTPSAENKKPEEQGQSSGQSGASSANQSAVPSAAPSANQSNVPSANQSATPSISGSIPDAQLETEPLNPKPSETTTETEQERRRSDSLDPEWQLIDNAYSANNSNLINLDTTNPTAAPQEPVRDFGQLGELLRQHMNEEARVEQASANTQTAQVDTVSTSTSTTSVTTNSVGTSPAAPDDKRTVPVYHTDESINKSIHAMMAMGFSNEGAWLTQLLESVQGNISAALDVMNVSQNRN
# B7: numb (protein)
# chain: MGNSSSHTHEPLERGFTRGKFGDVKNGKSASFRFSKKSPKKMDRLRRSFRDSFRRRKDRVPESSKPHQWQADEEAVRSATCSFSVKYLGCVEVFESRGMQVCEEALKVLRQSRRRPVRGLLHVSGDGLRVVDDETKGLIVDQTIEKVSFCAPDRNHERGFSYICRDGTTRRWMCHGFLACKDSGERLSHAVGCAFAVCLERKQRRDKECGVTMTFDTKNSTFTRTGSFRQQTLTERLAMATVGTNERSVDGPGSAMPGPPAATVKPFNPFAIERPHATPNMLERQSSFRLSTIGSQSPFKRQMSLRINDLPSNADRQRAFLTAAAGNPMQTPLRSVSPIAEVSPAKSAGADPLSAAAVAADSVSQLCQELSQGLSLLTQTDALLAAGEDLNFNNNRSINQNIIAAEKQVQHVHSYAPPTAQVTPRVASTTPTYQTLHSQSPSRSEQSIETSTELPNAEQWLGHVVRSTSPAAPKRPTYLANVGRAQTLASGTGAAVGGGGPDDPFDAEWVANVAAAKQLSPDLPIPSTARSPLARHSTNPFISPPKAPAQSFQVQL
# B8: Pdhb (protein)
# chain: MLRTRLIQAASSAQRAFSTSQKALAAKQMTVRDALNSALDDELARDDRVFILGEEVAQYDGAYKVSRGLWKKYGDKRVIDTPITEMGFAGIAVGAAMAGLRPVCEFMTWNFSMQAIDHIINSAAKTFYMSAGAVNVPIVFRGPNGAASGVAAQHSQCFAAWYAHCPGLKVLSPYDAEDARGLLKSAIRDPDPVVFLENELVYGTAFPVADNVADKDFLVPIGKAKVMRPGKDITLVAHSKAVETSLLAAAELAKKGIEAEVINLRSIRPLDTATIFASVRKTHHLVTVENGWPQHGVGAEICARIMEDQTFFELDAPVWRCAGVDVPMPYAKTLEAHALPRVQDLVEATLKVLGGKVGKAAAANK
# What was measured:
# Assay in all cases: MAPPIT interaction score (arbitrary units); higher = stronger binary interaction signal, active = hit call of the paper
# Pex14 = details: MAPPIT configuration: N-C; pair source set: screen_3
# Pak3 = details: MAPPIT configuration: N-C; pair source set: RRS
# PIG-C = details: MAPPIT configuration: N-C; pair source set: screen_3
# Tsp96F = details: MAPPIT configuration: N-C; pair source set: screen_4
# Pex3 = details: MAPPIT configuration: N-C; pair source set: screen_3
# SsRbeta = details: MAPPIT configuration: N-C; pair source set: screen_3
# Pc = details: pair source set: Lit-BM-16
# Pbgd = details: pair source set: RRS
# ScpX = details: MAPPIT configuration: N-N; pair source set: Curagen_high_conf
# Past1 = details: MAPPIT configuration: N-N; pair source set: Lit-BM-16
# Rm62 = details: MAPPIT configuration: N-N; pair source set: Curagen_high_conf
# ktub = details: MAPPIT configuration: N-N; pair source set: Curagen_high_conf
# mira = details: pair source set: Lit-BM-16
# Pdha = details: pair source set: Lit-BM-16
# Pgd = details: MAPPIT configuration: N-N; pair source set: DPIM
# qua = details: MAPPIT configuration: N-N; pair source set: DPIM
# 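Also: HEK293T cells with Epo stimulation, STAT-responsive firefly luciferase reporter, fold induction versus unstimulated cells divided by the larger fold induction of two negative controls lacking either bait or prey.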
binder,measurement,setting,value
B1,MAPPIT interaction score,Pex14,2.47
B2,MAPPIT interaction score,Pak3,2.68
B3,MAPPIT interaction score,PIG-C,0.119
same,MAPPIT interaction score,Tsp96F,0.231
B4,MAPPIT interaction score,Pex3,1.39
same,MAPPIT interaction score,SsRbeta,-0.0878
B5,MAPPIT interaction score,Pc; MAPPIT configuration: N-C,1.11
same,MAPPIT interaction score,Pc; MAPPIT configuration: N-N,-0.137
B6,MAPPIT interaction score,Pbgd; MAPPIT configuration: N-C,-0.0221
same,MAPPIT interaction score,Pbgd; MAPPIT configuration: N-N,0.0139
same,MAPPIT interaction score,ScpX,0.0182
B7,MAPPIT interaction score,Past1,0.0235
same,MAPPIT interaction score,Rm62,-0.368
same,MAPPIT interaction score,ktub,-1.3
same,MAPPIT interaction score,mira; MAPPIT configuration: N-C,1.17
same,MAPPIT interaction score,mira; MAPPIT configuration: N-N,-0.252
B8,MAPPIT interaction score,Pdha; MAPPIT configuration: N-C,0.121
same,MAPPIT interaction score,Pdha; MAPPIT configuration: N-N,0.456
same,MAPPIT interaction score,Pgd,-0.835
same,MAPPIT interaction score,qua,-0.463
